# In paper PMC5913336, “True equilibrium measurement of transcription factor-DNA binding affinities using automated polarization microscopy”:
# pKd: −log10 of the molar value.
# Target: T1, Slp1-FL (Drosophila melanogaster, UniProt P32030)
# T1 sequence: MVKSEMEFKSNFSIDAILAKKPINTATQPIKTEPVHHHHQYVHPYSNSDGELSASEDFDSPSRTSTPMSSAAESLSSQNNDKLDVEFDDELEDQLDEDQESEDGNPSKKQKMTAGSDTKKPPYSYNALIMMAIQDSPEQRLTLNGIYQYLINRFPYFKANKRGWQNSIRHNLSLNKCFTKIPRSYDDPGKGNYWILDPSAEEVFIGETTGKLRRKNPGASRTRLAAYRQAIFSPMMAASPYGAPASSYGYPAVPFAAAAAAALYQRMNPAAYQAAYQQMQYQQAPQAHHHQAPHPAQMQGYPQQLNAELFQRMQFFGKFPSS
# Experiment: FP; 33 mM phosphate pH 7.0, 90 mM NaCl, 0.01% Tween 20, 0.1 mM DTT, 0.5% agarose; room temperature
# Conditions: tags: N-GST (pGEX-6P-1, kept); dsDNA, one strand shown
Sequence,binding signal,pKd
ACCTGTTTACACTTA,3.03 Kd / Kd of best base at the position,
ACGGGTTTACACTTA,20.1 Kd / Kd of best base at the position,
ACGTATTTACACTTA,3.26 Kd / Kd of best base at the position,
ACGTGCTTACACTTA,16.8 Kd / Kd of best base at the position,
ACGAGTTTACACTTA,30.1 Kd / Kd of best base at the position,
ACGTGTCTACACTTA,22.3 Kd / Kd of best base at the position,
CCGTGTTTACACTTA,1.25 Kd / Kd of best base at the position,
ACGTGTTTACACATA,9.38 Kd / Kd of best base at the position,
ACGTGTTTTCACTTA,13 Kd / Kd of best base at the position,
ACTTGTTTACACTTA,1.09 Kd / Kd of best base at the position,
ACGTGTTTAAACTTA,44.8 Kd / Kd of best base at the position,
ACGTGTTTACACCTA,2.68 Kd / Kd of best base at the position,
ACGTGTTTACACTTG,1.73 Kd / Kd of best base at the position,
GCGTGTTTACACTTA,1.21 Kd / Kd of best base at the position,
ACGTTTTTACACTTA,21.2 Kd / Kd of best base at the position,
ACGTGTTTACGCTTA,1.83 Kd / Kd of best base at the position,
ACGTGTTTACACTTC,1.33 Kd / Kd of best base at the position,
ACGTGTATACACTTA,19.4 Kd / Kd of best base at the position,
ACGTCTTTACACTTA,68.8 Kd / Kd of best base at the position,
ACGTGTTTACACTCA,3.73 Kd / Kd of best base at the position,

Sequence,binding signal,pKd
ACGTGTTTACATTTA,1.28 Kd / Kd of best base at the position,
TCGTGTTTACACTTA,1.19 Kd / Kd of best base at the position,
ACGTGGTTACACTTA,14.4 Kd / Kd of best base at the position,
ATGTGTTTACACTTA,1.95 Kd / Kd of best base at the position,
ACGCGTTTACACTTA,14.2 Kd / Kd of best base at the position,
AGGTGTTTACACTTA,1.71 Kd / Kd of best base at the position,
ACGTGTTTACACTTT,1.35 Kd / Kd of best base at the position,
ACGTGTTCACACTTA,37.4 Kd / Kd of best base at the position,
ACGTGTTGACACTTA,5.44 Kd / Kd of best base at the position,
ACATGTTTACACTTA,1.13 Kd / Kd of best base at the position,
ACGTGTTTACACTTA,,~7.77
AAGTGTTTACACTTA,8.32 Kd / Kd of best base at the position,
ACGTGTGTACACTTA,7.74 Kd / Kd of best base at the position,
ACGTGTTAACACTTA,14 Kd / Kd of best base at the position,
ACGTGTTTATACTTA,2.63 Kd / Kd of best base at the position,
ACGTGTTTACAGTTA,2.11 Kd / Kd of best base at the position,
ACGTGATTACACTTA,19 Kd / Kd of best base at the position,
ACGTGTTTACACGTA,2.9 Kd / Kd of best base at the position,
ACGTGTTTACTCTTA,2.44 Kd / Kd of best base at the position,
